The panel holds about 83,000 compounds, 20% with a hit somewhere; the sample as a whole holds those more often.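 48-hour exposure, single concentration, 96-well plates; percent growth endpoint where 0 means no net growth. Active: below 10.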 Values without a mark were called inactive. Activity calls are given as the source filed them.

Among the test systems are DU-145 prostate; K-562 leukemia; MALME-3M melanoma; MDA-MB-231 breast; RXF 393 renal; SF-268 CNS; SF-295 CNS; SF-539 CNS; UACC-257 melanoma; M14 melanoma.
Holding throughout (assay): NCI-60 one-dose screen, 48 h (100 = growth as untreated, 0 = no growth, -100 = all killed)
What all share (conditions): 10 µM unless noted

Take `CC(=O)OCC(=O)[C@@]1(O)[C@H](C)C[C@H]2[C@@H]3C=C(C)C4=Cc5c(cnn5-c5ccc(F)cc5)C[C@]4(C)[C@H]3[C@@H](O)C[C@@]21C`: the growth in the assay with DU-145 prostate was 13.9%; in the assay on K-562 leukemia, 12.6%; in the assay on MALME-3M melanoma, 61.8%; with MDA-MB-231 breast, 53.1%; in the assay on RXF 393 renal, -12.3% (active); in the assay on SF-268 CNS, 34.2%. Moreover, the growth is -32.2% (active) in the assay with SF-295 CNS, -39.6% (active) in the assay on SF-539 CNS, 49.8% in the assay on UACC-257 melanoma and 32.6% in the assay with M14 melanoma.
For the molecule `c1cc[c]([Bi]([c]2ccccc2)[c]2ccccc2)cc1`, the growth with DU-145 prostate was 107%; with K-562 leukemia, 105%; in the assay with MALME-3M melanoma, 94%; with MDA-MB-231 breast, 95.2%; in the assay with RXF 393 renal, 101%; with SF-268 CNS it was 104%. For the same molecule, the growth with SF-295 CNS was 103%; in the assay with SF-539 CNS it was 105%; in the assay with UACC-257 melanoma it was 106%; with M14 melanoma, 94%.
For the molecule `O=C1C(=O)c2ccccc2C(O)=C1CCCc1ccc(Oc2ccccc2)cc1`, the growth in the assay on DU-145 prostate was 85.4%; in the assay on K-562 leukemia, 34%; in the assay on MALME-3M melanoma, 54.7%; in the assay on MDA-MB-231 breast, 89.1%; with RXF 393 renal it was 92.9%; in the assay with SF-268 CNS it was 47.2%. For the same molecule, the growth in the assay with SF-295 CNS was 92.9%; with SF-539 CNS, 68.6%; in the assay with UACC-257 melanoma it was 51.5%; in the assay with M14 melanoma, 41.3%.
In the case of `CN1CCN(Cc2ccc(NC(=O)c3ccc(C#Cc4c(N)ncc5ccc(F)cc45)cc3)cc2C(F)(F)F)CC1`, the growth was -46.5% (active) in the assay on DU-145 prostate; -44.5% (active) with K-562 leukemia; -88.1% (active) with MALME-3M melanoma; -72.5% (active) in the assay on MDA-MB-231 breast; -43.5% (active) in the assay on RXF 393 renal; -21.1% (active) with SF-268 CNS. Also, the growth in the assay with SF-295 CNS is -56.7% (active); in the assay with SF-539 CNS, -90% (active); in the assay on UACC-257 melanoma, -58.5% (active); with M14 melanoma, -89.2% (active).
For `C=CN(C)S(C)(=O)=O`, the growth with DU-145 prostate is 18.5%; with K-562 leukemia it was 21.9%; in the assay on MALME-3M melanoma, 28.3%; with MDA-MB-231 breast, 46.2%; with RXF 393 renal it was -9.3% (active); in the assay on SF-268 CNS, 36.5%. For the same molecule, the growth is 8.18% (active) with SF-295 CNS, 4.91% (active) in the assay on SF-539 CNS, 35.5% in the assay on UACC-257 melanoma and 28.8% in the assay on M14 melanoma.
Take `CCCCCSc1ccc2nc(NC(=O)OCCC)sc2c1`: the growth is 43.2% with DU-145 prostate; 19% in the assay with K-562 leukemia; 62.5% with MALME-3M melanoma; 43.3% in the assay on MDA-MB-231 breast; 28.8% in the assay on RXF 393 renal; 55.2% in the assay with SF-268 CNS. The growth in the assay with SF-295 CNS was 19.9%; in the assay with SF-539 CNS, -24.7% (active); in the assay on UACC-257 melanoma it was 63.1%; with M14 melanoma, 23.1%.
As for `COc1cc(-c2c3c(cn2CCN2CCCCC2)-c2oncc2CC3)cc(OC)c1OC`, the growth is 109% in the assay with DU-145 prostate; 108% in the assay on K-562 leukemia; 110% in the assay on MALME-3M melanoma; 109% with MDA-MB-231 breast; 100% in the assay with RXF 393 renal; 94.7% in the assay with SF-268 CNS. For the same molecule, the growth with SF-295 CNS is 97.6%; with SF-539 CNS, 94%; with UACC-257 melanoma it was 109%; in the assay on M14 melanoma it was 105%.
For `COc1cc(-c2cc3cnccc3c3nc(N)c4ccncc4c23)cc(OC)c1OC`, the growth with DU-145 prostate is 62.3%; with K-562 leukemia it was 24.1%; in the assay on MALME-3M melanoma it was 59.8%; in the assay on MDA-MB-231 breast, 42.9%; with RXF 393 renal, 8.24% (active); in the assay on SF-268 CNS, 49.4%. The growth is 67.3% in the assay on SF-295 CNS, 38% in the assay with SF-539 CNS, 92.2% with UACC-257 melanoma and 68.1% in the assay with M14 melanoma.
In the case of `COc1ccc(C2CC(=O)c3c(O)cc(OC4OC(COC5OC(C)C(O)C(O)C5O)C(O)C(O)C4O)cc3O2)cc1O` (stereo not given), the growth with DU-145 prostate is 136%; in the assay on K-562 leukemia, 167%; in the assay with MALME-3M melanoma, 96.1%; in the assay on MDA-MB-231 breast, 111%; in the assay on RXF 393 renal, 111%; in the assay on SF-268 CNS it was 112%. The growth in the assay on SF-295 CNS is 87.8%; with SF-539 CNS, 98.7%; in the assay with UACC-257 melanoma, 95.5%; with M14 melanoma it was 98.7%.
As to `CCCCCCCCC/C(=N\NC(=O)c1ccncc1)c1ccc(O)c(O)c1O`, the growth was 27.8% with DU-145 prostate; 15.1% with K-562 leukemia; 35.4% in the assay on MALME-3M melanoma; 47.9% in the assay on MDA-MB-231 breast; 19.2% with RXF 393 renal; 17.6% in the assay on SF-268 CNS. Besides, the growth with SF-295 CNS is 16.3%; with SF-539 CNS it was 7.62% (active); with UACC-257 melanoma, 8.98% (active); with M14 melanoma, 8.78% (active).
On to `CCn1cnc(C[C@H](NC(=O)[C@@H](NC(=O)Nc2cc(C(F)(F)F)cc(C(F)(F)F)c2)C(C)(C)C)C(=O)OC)c1`, for which the growth was -95.1% [100 µM] (active) in the assay on DU-145 prostate; -47% [100 µM] (active) with K-562 leukemia; -82.5% [100 µM] (active) in the assay with MALME-3M melanoma; -93.6% [100 µM] (active) in the assay with MDA-MB-231 breast; -83.7% [100 µM] (active) in the assay with RXF 393 renal; -89.2% [100 µM] (active) in the assay on SF-268 CNS. Besides, the growth was -88.6% [100 µM] (active) in the assay on SF-295 CNS, -93.4% [100 µM] (active) with SF-539 CNS, -96.2% [100 µM] (active) in the assay on UACC-257 melanoma and -90.8% [100 µM] (active) with M14 melanoma.
In the case of `O=C(NCCCl)Nc1nccnc1OCc1ccc(F)cc1`, the growth in the assay on DU-145 prostate is 114%; with K-562 leukemia, 99.4%; in the assay with MALME-3M melanoma, 148%; with MDA-MB-231 breast it was 87.6%; with RXF 393 renal, 109%; with SF-268 CNS, 99.2%. The growth in the assay with SF-295 CNS was 99.2%; in the assay on SF-539 CNS, 109%; in the assay with UACC-257 melanoma, 109%; in the assay with M14 melanoma it was 95.3%.
Turning to `COc1ccccc1C(=O)Nc1cccc(-c2cc(=O)c3c(OC)c(OC)c(OC)cc3o2)c1`, the growth in the assay on DU-145 prostate was 44.9%; in the assay on K-562 leukemia, 36.4%; with MALME-3M melanoma it was 65.5%; with MDA-MB-231 breast it was 51.3%; with RXF 393 renal it was 59%; in the assay on SF-268 CNS, 54.5%. Besides, the growth with SF-295 CNS was 59.2%; in the assay on SF-539 CNS, 63.8%; in the assay on UACC-257 melanoma it was 61.5%; in the assay on M14 melanoma it was 41.5%.
In the case of `CCc1ccc(C(=Nc2ccc(N(C)C(=O)CN3CCN(C)CC3)cc2)c2c(O)[nH]c3ccc(C(=O)OC)cc23)cc1`, the growth is -11.5% (active) with DU-145 prostate; -60.7% (active) with K-562 leukemia; -91.8% (active) in the assay on MALME-3M melanoma; -71% (active) with MDA-MB-231 breast; -96.8% (active) with RXF 393 renal; -69.9% (active) in the assay on SF-268 CNS. In addition, the growth in the assay on SF-295 CNS was -88% (active); in the assay on SF-539 CNS, -98.5% (active); in the assay on UACC-257 melanoma, -67.4% (active); with M14 melanoma it was -86.7% (active).
